Results reported in ChEMBL document CHEMBL1961873, “Compounds: GSK PKIS; Assays: Nanosyn kinase panel” (2012).

Columns and labels:
[1] = molecular target: Casein kinase I isoform gamma-2 (Homo sapiens) (UniProt P78368); settings: at 1 µM
[2] = molecular target: Casein kinase I isoform gamma-3 (Homo sapiens) (UniProt Q9Y6M4); settings: at 0.1 µM
[3] = molecular target: Casein kinase I isoform gamma-3 (Homo sapiens) (UniProt Q9Y6M4); settings: at 1 µM
[4] = molecular target: Cyclin-dependent kinase 1 (Homo sapiens) (UniProt P06493); settings: at 0.1 µM
Sequence of Cyclin-dependent kinase 1 (Homo sapiens) (P06493 whole entry, looked up): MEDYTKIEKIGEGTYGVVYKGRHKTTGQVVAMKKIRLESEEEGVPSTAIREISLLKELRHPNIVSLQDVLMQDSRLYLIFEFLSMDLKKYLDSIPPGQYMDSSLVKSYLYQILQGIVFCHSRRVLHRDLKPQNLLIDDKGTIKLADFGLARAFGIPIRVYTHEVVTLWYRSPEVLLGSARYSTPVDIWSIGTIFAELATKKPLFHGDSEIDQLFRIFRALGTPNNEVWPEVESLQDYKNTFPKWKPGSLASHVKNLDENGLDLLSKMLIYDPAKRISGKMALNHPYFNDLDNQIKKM

[5] = molecular target: Cyclin-dependent kinase 1 (Homo sapiens) (UniProt P06493); settings: at 1 µM
[6] = molecular target: Cyclin-dependent kinase 2 (Homo sapiens) (UniProt P24941); settings: at 0.1 µM
[7] = molecular target: Cyclin-dependent kinase 2 (Homo sapiens) (UniProt P24941); settings: at 1 µM
[8] = molecular target: Cyclin-dependent kinase 2 (Homo sapiens) (UniProt P24941); settings: at 0.1 µM; remark: listed apart in the source
[9] = molecular target: Cyclin-dependent kinase 2 (Homo sapiens) (UniProt P24941); settings: at 1 µM; remark: listed apart in the source
[10] = molecular target: T1, CDK3/Cyclin E (Homo sapiens) (UniProt P24864+Q00526); settings: at 0.1 µM
T1 sequence (P24864 whole entry, looked up): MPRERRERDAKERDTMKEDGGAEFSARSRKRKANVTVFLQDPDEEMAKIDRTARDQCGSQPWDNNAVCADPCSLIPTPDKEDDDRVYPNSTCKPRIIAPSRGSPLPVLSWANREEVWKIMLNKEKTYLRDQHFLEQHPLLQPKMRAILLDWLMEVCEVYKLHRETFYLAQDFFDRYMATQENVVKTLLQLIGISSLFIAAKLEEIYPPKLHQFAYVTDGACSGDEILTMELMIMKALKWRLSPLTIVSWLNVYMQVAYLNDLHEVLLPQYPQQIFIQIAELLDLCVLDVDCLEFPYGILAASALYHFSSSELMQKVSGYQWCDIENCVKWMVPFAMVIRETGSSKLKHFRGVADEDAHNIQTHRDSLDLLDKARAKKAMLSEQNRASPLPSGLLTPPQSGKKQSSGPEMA
T1 sequence (Q00526 whole entry, looked up): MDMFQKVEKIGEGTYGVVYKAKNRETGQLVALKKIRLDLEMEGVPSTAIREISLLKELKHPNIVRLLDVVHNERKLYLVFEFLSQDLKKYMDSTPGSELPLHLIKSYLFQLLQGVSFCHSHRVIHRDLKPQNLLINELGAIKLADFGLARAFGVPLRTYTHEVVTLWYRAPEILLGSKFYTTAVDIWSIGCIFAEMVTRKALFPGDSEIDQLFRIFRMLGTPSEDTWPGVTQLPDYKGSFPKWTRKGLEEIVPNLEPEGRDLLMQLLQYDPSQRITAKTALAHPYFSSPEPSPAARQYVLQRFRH

[11] = molecular target: T1, CDK3/Cyclin E (Homo sapiens); settings: at 1 µM
[12] = molecular target: Cyclin-dependent kinase 4 (Homo sapiens) (UniProt P11802); settings: at 0.1 µM
Sequence of Cyclin-dependent kinase 4 (Homo sapiens) (P11802 whole entry): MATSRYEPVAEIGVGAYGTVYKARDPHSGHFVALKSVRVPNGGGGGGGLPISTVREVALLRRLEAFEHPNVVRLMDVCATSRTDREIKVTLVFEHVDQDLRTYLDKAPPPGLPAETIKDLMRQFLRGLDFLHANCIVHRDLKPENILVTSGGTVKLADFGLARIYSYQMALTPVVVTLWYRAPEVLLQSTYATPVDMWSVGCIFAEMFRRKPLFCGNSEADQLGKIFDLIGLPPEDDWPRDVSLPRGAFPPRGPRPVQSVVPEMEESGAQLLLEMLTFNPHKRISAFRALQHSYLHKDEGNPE

[13] = molecular target: Cyclin-dependent kinase 4 (Homo sapiens) (UniProt P11802); settings: at 1 µM
[14] = molecular target: Cyclin-dependent kinase 5 (Homo sapiens) (UniProt Q00535); settings: at 0.1 µM
Sequence of Cyclin-dependent kinase 5 (Homo sapiens) (Q00535 whole entry, looked up): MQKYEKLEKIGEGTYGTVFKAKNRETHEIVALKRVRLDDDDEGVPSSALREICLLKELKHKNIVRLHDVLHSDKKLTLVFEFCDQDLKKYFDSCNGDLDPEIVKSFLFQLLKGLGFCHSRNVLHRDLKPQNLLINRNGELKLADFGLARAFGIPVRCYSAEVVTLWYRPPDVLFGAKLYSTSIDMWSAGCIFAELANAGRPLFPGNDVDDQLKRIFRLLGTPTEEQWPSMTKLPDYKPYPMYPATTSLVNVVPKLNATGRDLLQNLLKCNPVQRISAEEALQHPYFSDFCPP

[15] = molecular target: Cyclin-dependent kinase 5 (Homo sapiens) (UniProt Q00535); settings: at 1 µM
[16] = molecular target: Cyclin-dependent kinase 6 (Homo sapiens) (UniProt Q00534); settings: at 0.1 µM
Sequence of Cyclin-dependent kinase 6 (Homo sapiens) (Q00534 whole entry): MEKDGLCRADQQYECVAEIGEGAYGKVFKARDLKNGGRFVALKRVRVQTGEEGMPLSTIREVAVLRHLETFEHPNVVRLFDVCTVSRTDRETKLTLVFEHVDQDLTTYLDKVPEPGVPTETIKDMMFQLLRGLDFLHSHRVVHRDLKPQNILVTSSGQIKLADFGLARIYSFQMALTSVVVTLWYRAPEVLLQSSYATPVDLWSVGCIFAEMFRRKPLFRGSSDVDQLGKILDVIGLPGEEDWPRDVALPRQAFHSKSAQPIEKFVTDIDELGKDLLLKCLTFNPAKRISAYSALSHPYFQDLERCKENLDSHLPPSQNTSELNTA

[17] = molecular target: Cyclin-dependent kinase 6 (Homo sapiens) (UniProt Q00534); settings: at 1 µM
[18] = molecular target: Dual specificity protein kinase CLK2 (Homo sapiens) (UniProt P49760); settings: at 0.1 µM
Sequence of Dual specificity protein kinase CLK2 (Homo sapiens) (P49760 whole entry, looked up): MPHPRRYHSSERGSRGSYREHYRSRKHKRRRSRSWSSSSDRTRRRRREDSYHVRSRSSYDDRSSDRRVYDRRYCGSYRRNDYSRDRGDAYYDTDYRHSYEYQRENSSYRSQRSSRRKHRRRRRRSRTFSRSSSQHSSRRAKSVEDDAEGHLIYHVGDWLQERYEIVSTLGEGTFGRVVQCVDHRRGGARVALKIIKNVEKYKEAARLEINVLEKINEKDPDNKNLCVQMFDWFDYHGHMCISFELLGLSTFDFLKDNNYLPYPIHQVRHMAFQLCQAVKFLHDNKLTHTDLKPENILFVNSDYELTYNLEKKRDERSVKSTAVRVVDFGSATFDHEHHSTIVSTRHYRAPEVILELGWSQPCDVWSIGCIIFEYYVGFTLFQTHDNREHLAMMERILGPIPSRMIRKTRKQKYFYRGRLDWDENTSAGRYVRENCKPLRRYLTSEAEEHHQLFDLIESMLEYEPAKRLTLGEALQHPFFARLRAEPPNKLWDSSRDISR

[19] = molecular target: Dual specificity protein kinase CLK2 (Homo sapiens) (UniProt P49760); settings: at 1 µM
[20] = molecular target: Dual specificity protein kinase CLK3 (Homo sapiens) (UniProt P49761); settings: at 0.1 µM
Sequence of Dual specificity protein kinase CLK3 (Homo sapiens) (P49761 whole entry, looked up): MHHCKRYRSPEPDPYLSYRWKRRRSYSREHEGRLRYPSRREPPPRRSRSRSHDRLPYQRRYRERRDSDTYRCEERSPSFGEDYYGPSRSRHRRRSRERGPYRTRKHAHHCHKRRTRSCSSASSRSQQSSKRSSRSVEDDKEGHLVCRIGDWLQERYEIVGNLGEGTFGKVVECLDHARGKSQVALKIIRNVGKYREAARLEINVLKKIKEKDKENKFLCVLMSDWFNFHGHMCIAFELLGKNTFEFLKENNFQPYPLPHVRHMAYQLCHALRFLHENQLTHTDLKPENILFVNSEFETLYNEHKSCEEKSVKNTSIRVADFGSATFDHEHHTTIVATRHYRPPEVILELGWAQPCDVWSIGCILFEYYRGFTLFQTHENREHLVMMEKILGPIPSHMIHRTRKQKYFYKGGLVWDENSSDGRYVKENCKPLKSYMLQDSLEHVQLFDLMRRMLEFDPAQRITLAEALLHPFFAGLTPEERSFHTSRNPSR

Sequence of Casein kinase I isoform gamma-2 (Homo sapiens) (P78368 whole entry, looked up, canonical isoform): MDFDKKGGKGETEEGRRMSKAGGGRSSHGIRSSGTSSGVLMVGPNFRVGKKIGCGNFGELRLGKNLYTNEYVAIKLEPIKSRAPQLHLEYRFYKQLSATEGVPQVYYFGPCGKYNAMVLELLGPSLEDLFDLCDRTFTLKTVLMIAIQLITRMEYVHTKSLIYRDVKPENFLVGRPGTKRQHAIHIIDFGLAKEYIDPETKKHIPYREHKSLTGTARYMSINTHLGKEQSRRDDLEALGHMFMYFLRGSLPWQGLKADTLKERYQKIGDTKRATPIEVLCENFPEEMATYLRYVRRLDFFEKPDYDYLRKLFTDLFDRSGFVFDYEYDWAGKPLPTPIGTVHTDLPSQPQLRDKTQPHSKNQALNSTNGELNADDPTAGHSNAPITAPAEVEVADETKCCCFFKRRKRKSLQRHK
Sequence of Casein kinase I isoform gamma-3 (Homo sapiens) (Q9Y6M4 whole entry, looked up, canonical isoform): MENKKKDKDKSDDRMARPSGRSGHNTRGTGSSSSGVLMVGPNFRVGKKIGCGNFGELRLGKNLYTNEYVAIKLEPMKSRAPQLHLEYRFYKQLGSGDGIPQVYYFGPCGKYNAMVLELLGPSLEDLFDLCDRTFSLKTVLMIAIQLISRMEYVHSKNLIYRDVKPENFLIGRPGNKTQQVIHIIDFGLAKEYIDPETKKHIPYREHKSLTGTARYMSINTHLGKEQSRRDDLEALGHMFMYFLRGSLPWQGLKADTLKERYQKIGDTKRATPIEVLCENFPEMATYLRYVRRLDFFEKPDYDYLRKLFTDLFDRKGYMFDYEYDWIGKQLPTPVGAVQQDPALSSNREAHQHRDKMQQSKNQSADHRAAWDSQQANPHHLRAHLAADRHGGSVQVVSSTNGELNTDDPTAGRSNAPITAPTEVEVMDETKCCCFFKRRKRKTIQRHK

SMILES | inhibition [1] [%] | inhibition [2] [%] | inhibition [3] [%] | inhibition [4] [%] | inhibition [5] [%] | inhibition [6] [%] | inhibition [7] [%] | inhibition [8] [%] | inhibition [9] [%] | inhibition [10] [%] | inhibition [11] [%] | inhibition [12] [%] | inhibition [13] [%] | inhibition [14] [%] | inhibition [15] [%] | inhibition [16] [%] | inhibition [17] [%] | inhibition [18] [%] | inhibition [19] [%] | inhibition [20] [%]
COc1cc(/C=N/Nc2ncnc3[nH]ncc23)ccc1O | 25.1 | 3.84 | 20 | 2.77 | 15.8 | 3.26 | 28.3 | 4.7 | 13.9 | 1.56 | 6.95 | 2.99 | 5.18 | 2.93 | 16.3 | 10.4 | 15.9 | 2.37 | 28.6 | 2.85
NS(=O)(=O)c1ccc(N/N=C2\C(=O)Nc3ccc4ncccc4c32)cc1 | 7.05 | 1.94 | 12.7 | 61.3 | 80.5 | 93.4 | 86.6 | 83.1 | 84.3 | 79.7 | 99.2 | 48 | 76.2 | 79 | 83.4 | 53.5 | 81.4 | 19.3 | 72.3 | 2.36
Fc1ccc(-c2nn3ccccc3c2-c2ccncc2)cc1 | 7.48 | 0.7 | 15.1 | 0.74 | 1.96 | 2.05 | 2.06 | 1.19 | 2.02 | 0.78 | -1.11 | 1.37 | 2.18 | 0.46 | 0.96 | -1.88 | 2.7 | 0.24 | 1.47 | 0.63
COc1cccc(-n2ncc3c(N/N=C/c4ccc(F)cc4)ncnc32)c1 | 4.65 | 3.39 | 3.4 | 9.55 | 35.5 | 10.1 | 48.5 | 5.86 | 15.5 | 3.62 | 4.95 | 6.67 | 17.3 | 9.38 | 32.8 | 7.13 | 16.8 | 2.52 | 4.42 | 3.03
CNC(=O)c1cccc(C#Cc2cncnc2Nc2ccc(OCc3cccc(F)c3)c(Cl)c2)c1 | 1.26 | 2.38 | 0.88 | 0.46 | 2.85 | -0.2 | 6.57 | 4.58 | 4.27 | 2.79 | 3.72 | 2.35 | 3.08 | 1.3 | 2.33 | 4.83 | 1.6 | 0.38 | 2.72 | -0.87
CCn1c(-c2nonc2N)nc2c(C#CC(C)(C)O)ncc(OC3CCNCC3)c21 | 3.98 | 2.65 | 3.15 | 2.33 | 2.34 | 3.56 | 1.76 | 1.95 | 3.09 | -1.98 | -2.14 | 2.68 | 3.11 | 0.91 | 2.08 | -2.96 | -1.44 | 2.21 | 18 | 0.62
NC(=O)c1sc(-n2cnc3ccc(C(F)(F)F)cc32)cc1OCc1ccccc1Br | 4.58 | 1.35 | 2.37 | -0.53 | 1.01 | 1.25 | 1.52 | 1.94 | 3.25 | 1.2 | -2.34 | 1.68 | 2.94 | -0.39 | -0.71 | -0.29 | 1.76 | 3.14 | 27.6 | 2.31
CN(C)CCOc1ccc(-c2nc(-c3ccncc3)c(-c3ccc4c(c3)CC/C4=N\O)[nH]2)cc1 | 4.12 | 3.08 | 3.59 | 1.59 | 5.87 | 1.86 | 11.1 | 6.01 | 7.95 | 3.78 | -2.98 | 2.94 | 6.21 | 2.41 | 5.88 | 7.36 | 9.02 | -1.13 | 2.18 | 1.97
COc1ccc(-c2cc3c(N)ncnc3o2)cc1 | -0.54 | -0.97 | 0.61 | 2.33 | 6.06 | 1.51 | 2.69 | 1.72 | 5.09 | 0.47 | 1.68 | 0.18 | 3.35 | 1.53 | 5.3 | -1.4 | 2.82 | 0.46 | 2.78 | 0.59
COc1cc2c(cc1Nc1nc(Nc3ccsc3C(N)=O)c3cc[nH]c3n1)N(C(=O)CN(C)C)CCC2(C)C | 20.6 | 4.29 | 24.3 | 2.56 | 6.04 | 3.04 | -0.79 | 8.82 | 10.2 | 8.96 | -1.09 | 5.42 | 8.61 | 6.36 | 7.33 | 1.59 | 9.92 | 29 | 79.5 | 2
FC(F)(F)c1cccc(-c2nn3ncccc3c2-c2ccnc(Nc3ccc4c(c3)OCCO4)n2)c1 | 3.28 | 1.54 | 4.56 | 1.58 | 3.23 | 1.29 | 0.77 | 4.14 | 4.5 | 1.7 | -0.03 | 2.66 | 4.56 | 1.65 | 2.11 | -1.79 | 2.39 | 1.11 | 0.64 | 0.73
c1ccc(-c2nc3n(c2-c2ccc4c(c2)OCO4)CCC3)nc1 | 1.81 | 0.57 | 4.18 | 0.17 | 1.42 | 1.58 | -5.6 | 2.41 | 3.84 | 2.37 | 0.43 | 2.02 | 2.7 | 0.64 | 1.86 | -1.72 | 3.55 | 0.44 | -1.18 | 3.62
COc1ccc(-c2nn3ncccc3c2-c2ccnc(Nc3ccc4c(c3)OCCO4)n2)cc1 | 3.08 | 0.17 | 1.38 | 0.5 | 1.38 | 0.22 | 0.43 | -0.84 | -0.22 | -2.12 | -2.16 | -0.27 | 2.65 | -0.08 | 2.41 | -4.12 | -0.81 | 0.37 | 0.98 | -0.22
